What was measured:
[1] = biological target: RAF proto-oncogene serine/threonine-protein kinase (Homo sapiens) (UniProt P04049); settings: at 1 µM;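 further: values are the mean percent inhibition of CRAF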
[2] = biological target: T1, Interleukin-1 receptor-associated kinase 4 (Homo sapiens) (UniProt Q9NWZ3); settings: at 0.1 µM
T1 sequence (whole entry): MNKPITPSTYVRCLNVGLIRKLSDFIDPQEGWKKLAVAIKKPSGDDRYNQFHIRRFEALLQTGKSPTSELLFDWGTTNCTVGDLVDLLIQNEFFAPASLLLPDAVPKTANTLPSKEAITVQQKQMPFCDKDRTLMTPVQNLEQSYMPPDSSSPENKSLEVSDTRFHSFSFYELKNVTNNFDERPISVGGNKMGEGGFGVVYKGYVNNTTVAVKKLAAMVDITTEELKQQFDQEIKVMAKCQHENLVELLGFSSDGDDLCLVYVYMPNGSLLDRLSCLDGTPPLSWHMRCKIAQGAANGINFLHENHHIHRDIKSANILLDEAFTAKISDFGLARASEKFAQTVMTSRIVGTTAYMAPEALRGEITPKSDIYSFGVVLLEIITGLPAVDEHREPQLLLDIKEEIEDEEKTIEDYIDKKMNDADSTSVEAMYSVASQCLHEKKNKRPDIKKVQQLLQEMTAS

[3] = biological target: T1, Interleukin-1 receptor-associated kinase 4 (Homo sapiens); settings: at 1 µM
[4] = biological target: Leucine-rich repeat serine/threonine-protein kinase 2 (Homo sapiens) (UniProt Q5S007); settings: at 0.1 µM
[5] = biological target: Leucine-rich repeat serine/threonine-protein kinase 2 (Homo sapiens) (UniProt Q5S007); settings: at 1 µM
[6] = tested on: Leucine-rich repeat serine/threonine-protein kinase 2 (Homo sapiens), Q5S007 [G2019S]; settings: at 0.1 µM
[7] = tested on: Leucine-rich repeat serine/threonine-protein kinase 2 (Homo sapiens), Q5S007 [G2019S]; settings: at 1 µM

Leucine-rich repeat serine/threonine-protein kinase 2 (Homo sapiens), sequence (Q5S007 whole entry): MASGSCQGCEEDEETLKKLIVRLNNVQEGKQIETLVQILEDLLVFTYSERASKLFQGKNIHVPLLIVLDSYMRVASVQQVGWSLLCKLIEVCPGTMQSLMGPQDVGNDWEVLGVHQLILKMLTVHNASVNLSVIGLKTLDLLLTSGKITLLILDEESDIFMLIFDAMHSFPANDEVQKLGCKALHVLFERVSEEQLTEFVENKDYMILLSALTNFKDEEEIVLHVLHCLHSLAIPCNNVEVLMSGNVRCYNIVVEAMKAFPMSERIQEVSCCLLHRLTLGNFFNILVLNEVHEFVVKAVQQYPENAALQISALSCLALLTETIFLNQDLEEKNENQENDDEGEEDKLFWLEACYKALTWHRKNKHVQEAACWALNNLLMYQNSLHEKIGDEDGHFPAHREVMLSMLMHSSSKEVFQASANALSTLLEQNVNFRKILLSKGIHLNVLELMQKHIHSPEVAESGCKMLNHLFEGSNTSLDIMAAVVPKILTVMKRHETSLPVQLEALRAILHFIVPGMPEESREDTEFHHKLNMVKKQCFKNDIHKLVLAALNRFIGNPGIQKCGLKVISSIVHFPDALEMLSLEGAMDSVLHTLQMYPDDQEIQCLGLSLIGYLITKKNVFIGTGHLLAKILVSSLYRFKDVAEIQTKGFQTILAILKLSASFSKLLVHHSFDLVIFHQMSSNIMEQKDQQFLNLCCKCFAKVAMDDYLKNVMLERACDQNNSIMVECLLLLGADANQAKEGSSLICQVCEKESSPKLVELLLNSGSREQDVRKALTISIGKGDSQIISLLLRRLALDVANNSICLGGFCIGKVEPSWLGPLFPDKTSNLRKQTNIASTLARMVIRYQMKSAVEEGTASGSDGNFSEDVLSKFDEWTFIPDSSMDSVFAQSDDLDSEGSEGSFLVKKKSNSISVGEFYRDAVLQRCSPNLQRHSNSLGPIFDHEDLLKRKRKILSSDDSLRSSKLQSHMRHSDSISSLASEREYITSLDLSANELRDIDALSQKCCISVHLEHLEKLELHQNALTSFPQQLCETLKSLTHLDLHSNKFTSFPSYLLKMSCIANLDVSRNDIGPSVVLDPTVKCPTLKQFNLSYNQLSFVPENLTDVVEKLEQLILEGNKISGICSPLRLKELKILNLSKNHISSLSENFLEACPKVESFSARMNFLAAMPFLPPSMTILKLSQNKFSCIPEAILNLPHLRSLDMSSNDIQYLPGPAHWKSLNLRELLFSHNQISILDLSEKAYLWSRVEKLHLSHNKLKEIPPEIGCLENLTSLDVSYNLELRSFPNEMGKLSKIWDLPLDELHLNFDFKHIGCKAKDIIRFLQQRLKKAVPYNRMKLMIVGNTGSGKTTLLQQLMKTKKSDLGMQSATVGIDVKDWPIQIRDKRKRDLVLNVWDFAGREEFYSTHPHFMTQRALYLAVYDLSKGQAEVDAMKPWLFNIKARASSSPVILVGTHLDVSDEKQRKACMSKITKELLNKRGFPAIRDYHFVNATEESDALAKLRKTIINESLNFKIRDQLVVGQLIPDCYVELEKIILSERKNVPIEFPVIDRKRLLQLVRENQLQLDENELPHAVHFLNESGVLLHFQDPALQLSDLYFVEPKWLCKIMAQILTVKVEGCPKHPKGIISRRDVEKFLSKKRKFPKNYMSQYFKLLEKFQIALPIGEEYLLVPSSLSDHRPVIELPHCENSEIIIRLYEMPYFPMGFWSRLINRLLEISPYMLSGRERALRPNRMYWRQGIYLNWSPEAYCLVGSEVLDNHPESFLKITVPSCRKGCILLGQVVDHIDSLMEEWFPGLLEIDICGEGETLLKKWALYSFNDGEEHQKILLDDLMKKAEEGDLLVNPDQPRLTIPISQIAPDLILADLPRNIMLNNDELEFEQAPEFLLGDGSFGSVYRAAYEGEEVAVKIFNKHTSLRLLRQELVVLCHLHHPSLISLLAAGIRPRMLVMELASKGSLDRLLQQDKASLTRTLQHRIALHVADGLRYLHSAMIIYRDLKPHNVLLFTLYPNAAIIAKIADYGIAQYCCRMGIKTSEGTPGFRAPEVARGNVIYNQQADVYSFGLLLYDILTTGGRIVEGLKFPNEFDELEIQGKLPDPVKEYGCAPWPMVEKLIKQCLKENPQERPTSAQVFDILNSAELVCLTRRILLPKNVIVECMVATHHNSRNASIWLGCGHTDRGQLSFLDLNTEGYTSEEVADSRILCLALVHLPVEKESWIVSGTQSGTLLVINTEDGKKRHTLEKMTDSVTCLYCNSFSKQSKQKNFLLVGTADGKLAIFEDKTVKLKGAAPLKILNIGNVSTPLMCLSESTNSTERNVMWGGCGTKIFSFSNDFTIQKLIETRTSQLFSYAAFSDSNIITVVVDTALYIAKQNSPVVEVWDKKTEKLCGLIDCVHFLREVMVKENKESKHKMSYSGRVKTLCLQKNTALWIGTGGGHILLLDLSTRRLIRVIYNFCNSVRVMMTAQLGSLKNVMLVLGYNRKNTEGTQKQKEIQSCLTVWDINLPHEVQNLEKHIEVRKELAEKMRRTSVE
Leucine-rich repeat serine/threonine-protein kinase 2 (Homo sapiens), Q5S007 [G2019S], sequence (Q5S007 whole entry G2019S): as the sequence (Q5S007 whole entry) above, with G2019S counted along it
RAF proto-oncogene serine/threonine-protein kinase (Homo sapiens), sequence (P04049 whole entry): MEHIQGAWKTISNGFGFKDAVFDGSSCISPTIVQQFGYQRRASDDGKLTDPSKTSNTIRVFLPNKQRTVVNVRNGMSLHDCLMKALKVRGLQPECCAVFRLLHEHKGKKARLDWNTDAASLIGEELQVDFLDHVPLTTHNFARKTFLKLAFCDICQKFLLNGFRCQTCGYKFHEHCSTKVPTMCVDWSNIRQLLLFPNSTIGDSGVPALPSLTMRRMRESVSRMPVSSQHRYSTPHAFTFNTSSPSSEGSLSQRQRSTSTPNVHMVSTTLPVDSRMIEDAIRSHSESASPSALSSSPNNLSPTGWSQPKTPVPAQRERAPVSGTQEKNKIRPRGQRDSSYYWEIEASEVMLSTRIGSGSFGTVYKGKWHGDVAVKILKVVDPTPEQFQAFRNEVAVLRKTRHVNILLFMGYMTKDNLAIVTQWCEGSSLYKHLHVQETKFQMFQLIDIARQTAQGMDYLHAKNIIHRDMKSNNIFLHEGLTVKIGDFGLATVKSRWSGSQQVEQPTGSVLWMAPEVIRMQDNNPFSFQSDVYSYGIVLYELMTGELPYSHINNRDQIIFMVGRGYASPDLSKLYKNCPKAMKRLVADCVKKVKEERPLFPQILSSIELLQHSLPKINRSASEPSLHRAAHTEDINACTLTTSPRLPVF

Structure (SMILES)	inhibition [1] [%]	inhibition [2] [%]	inhibition [3] [%]	inhibition [4] [%]	inhibition [5] [%]	inhibition [6] [%]	inhibition [7] [%]
COc1cc(N2CCN(C(C)C)CC2)ccc1Nc1nc(Nc2ccc(F)cc2C(=O)NC[C@@H](O)CO)c2cc[nH]c2n1	2.01	3.02	2.5	10.5	14.5	48.9	55.5
CNC(=O)c1cncc(/C=C/c2c(C)cccc2C)c1	-0.25	-1.78	0.42	-5.56	-1.97	-3.85	-1.34
COc1cc2ncn(-c3cc(OCCc4ccccc4)c(C(N)=O)s3)c2cc1OC	-9.47	2.95	0.72	4.52	10.8	6.42	32.5
O=C1Nc2ccccc2/C1=C/Nc1ccc(-n2cncn2)cc1	5.44	2.2	2.52	4.2	9.2	6.6	23.9
C/C(Nc1ccc(S(N)(=O)=O)cc1)=C1/C(=O)Nc2ccccc21	-3.52	2.06	0.3	3.27	18.4	11.4	47.1
Fc1ccc(-c2c(-c3ccncc3)nc3n2CCS3)cc1	-2.98	1.96	1.7	-3.32	-2.49	-1.05	0.48
CCC(=O)Nc1ccc(C)c(-c2ccc(C(=O)NCC3CC3)cc2)c1	-0.29	1.62	2.19	-0.86	1.68	0.68	2.28
Fc1ccc(-c2ncn(C3CCNCC3)c2-c2ccnc(Oc3ccc(Oc4ccccc4)cc3)n2)cc1	0.47	1.5	1.78	0.62	5.34	5.08	8.01
c1ccc(Oc2ccc(Nc3ncc(-c4ccccc4)o3)cc2)cc1	1.5	1.75	0.97	1.55	3.95	4.15	6.81
Nc1nccc(-c2c(-c3ccc(F)cc3)ncn2C2CCC(O)CC2)n1 (stereo not drawn)	-9.19	-0.79	-1	-0.71	0.86	1.56	4.03
NS(=O)(=O)c1ccc(N/N=C2\C(=O)Nc3ccc(C(=O)NCCCn4ccnc4)cc32)cc1	17.5	3.89	1.67	7.05	18.7	11.1	38.8
O=C1NC(=O)C(c2cccc(Cl)c2)=C1Nc1ccc(Cl)c(C(=O)O)c1	17.7	3.69	1.5	2.15	4.76	3.36	7.81
COc1cc2ncn(-c3cc(OCc4cccs4)c(C(N)=O)s3)c2cc1OC	6.17	-3.1	1.66	2.29	9.04	15.9	54
COc1ccc(C2=C(N3CCc4ccccc43)C(=O)NC2=O)cc1	-3.87	5.89	2.48	3.04	10.9	4.7	13.9
Clc1ccc(CNc2nccc(-c3cnn4ncccc34)n2)cc1	-1.19	-1.73	2.1	1.21	14	1.24	13
Fc1ccc(-c2ncn(C3CCNCC3)c2-c2ccnc(Oc3ccc4c(c3)OCO4)n2)cc1	-0.17	2.54	2.7	5.57	11.2	6.45	10.9
Cc1ccc(NC(=O)c2ccoc2)cc1-c1ccc(C(=O)NCC2CC2)cc1	-0.41	1.67	2	1.24	4.06	2.32	2.75

Structure (SMILES)	inhibition [1] [%]	inhibition [2] [%]	inhibition [3] [%]	inhibition [4] [%]	inhibition [5] [%]	inhibition [6] [%]	inhibition [7] [%]
NC(=O)Cc1ccccc1Oc1nccc(-c2c(-c3ccc(F)cc3)ncn2C2CCNCC2)n1	-7.05	3.72	1.16	6.61	2.56	6.11	8.33
COc1cc2ncn(-c3cc(OCc4ccccc4C(F)(F)F)c(C(C)=O)s3)c2cc1OC	-1.56	0.98	1.4	3.23	6.15	3.58	6.68
O=C(Nc1ccc(Oc2ccc3[nH]c(NC(=O)c4ccccc4)nc3c2)cc1)Nc1cc(C(F)(F)F)ccc1F	17.9	-1.64	2.09	13	18.4	6.22	36.1
c1ccc(-c2n[nH]cc2-c2ccnc(-c3ccc(OCCN4CCOCC4)cc3)c2)nc1	0.21	2.23	0.43	11	8.18	6.06	13.7
NC(=O)c1ccc(Oc2nccc(-c3c(-c4ccc(F)cc4)ncn3C3CCNCC3)n2)cc1	0.88	2.75	3.85	0.29	5.49	3.7	7.46
O=C(Nc1n[nH]c2nc(-c3ccco3)ccc12)C1CC1	0.48	-2.9	0.56	3.59	7.47	2.37	8.01
N#Cc1ccc(Oc2nccc(-c3c(-c4ccc(F)cc4)ncn3C3CCNCC3)n2)cc1	-0.95	2.17	2.43	2.8	3.91	4.91	4.95
C#Cc1cccc(Nc2ncnc3ccc(OCCCCNCCS(C)(=O)=O)cc23)c1	-0.78	4.25	2.41	-4.32	1.7	-0.62	5.54
Cc1nnc(-c2ccc(C)c(-c3ccc(C(=O)NCc4ccc(Cl)cc4)cc3)c2)o1	-0.47	4.09	2.12	-4.32	-3.04	-2.08	-4
O=C(Nc1n[nH]c2cc(-c3cc(F)ccc3F)ccc12)C1CC1	-0.98	2.21	1.18	2.33	3.26	1.81	6.24
CN(C)CCOc1ccc(-c2cc(-c3ccc4c(c3)CCC4=NO)c(-c3ccncc3)o2)cc1	39.8	-0.42	0.12	1.03	3.55	1.85	2.48
COc1cc(Nc2ncc(-c3ccccc3)o2)cc(OC)c1OC	-4.59	-0.52	0.55	0.73	8.78	4.17	21.3
Fc1ccc(-c2ncn(CCCN3CCOCC3)c2-c2ccncc2)cc1	-5.69	3.04	-0.71	0.7	3.28	1.27	4.28
Fc1ccc(-c2nc3n(c2-c2ccncc2)CCS3)cc1	-0.15	3.38	2.37	-3.58	-3.17	-0.21	-0.63
NCc1ccc(-n2c(-c3nonc3N)nc3cnccc32)cc1	3.91	-0.81	2.35	17.2	53.5	22	54.1
Cc1ccc(C(=O)NC2CCC2)cc1-c1ccc(C(=O)NCC2CC2)cc1	-1.36	3.77	1.51	2.63	2.18	2.78	5.64
CS(=O)(=O)CCNCc1cc(-c2cc3c(Nc4ccc(OCc5cccc(F)c5)c(Cl)c4)ncnc3s2)cs1	-3.41	2.58	3.31	0.31	4.51	1.2	5.39

From ChEMBL document CHEMBL1961873, “Compounds: GSK PKIS; Assays: Nanosyn kinase panel” (2012)
